# In PubChem BioAssay AID1159580 (chemical genetic matrix, 2015):
# Where “and” joins values, the source holds several entries; their conditions need not be identical. Identical values can stand only once. The whole screen tested about 5,500 compounds, of which about 2,000 (36%) were called active. Roughly 18% stayed inconclusive and do not appear here. No stated cut-off is given here; in the data, active means normalized growth mostly below about 0.91 (no sharp cut-off); inconclusive means no clear call, values can overlap the other calls; inactive means mostly above about 0.92. This is one part of the list. More than one record can exist for a structure, and the calls need not agree.
# Experiment: chemical genetic growth profiling, strain panel (AID 1159580);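 further: tested at 20 µM; growth read once vehicle control cultures reached saturation at 30 °C; 1 = growth at the plate median or of vehicle wells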
# Details: growth OD
smiles,measurement,setting,value
CN1CCN(CCCN2c3ccccc3Sc3ccc(C(F)(F)F)cc32)CC1,normalized growth,"S. cerevisiae deletion strains, locus YJR075W, strain HOC1, stronger effect = lower value",0.0765 (active) and 0.787 (active)
same,normalized growth,"S. cerevisiae deletion strains, locus YKL009W, strain mrt4, stronger effect = lower value",0.875 (active)
same,normalized growth,"S. cerevisiae deletion strains, locus YKL068W, stronger effect = lower value",0.984 (inactive)
same,normalized growth,"S. cerevisiae deletion strains, locus YKL085W, strain MDH1 (second series), stronger effect = lower value",0.957 (inactive)
same,normalized growth,"S. cerevisiae deletion strains, locus YKL085W, strain MDH1, stronger effect = lower value",0.957 (inactive)
same,normalized growth,"S. cerevisiae deletion strains, locus YKL160W, strain elf1, stronger effect = lower value",0.0849 (active)
same,normalized growth,"S. cerevisiae deletion strains, locus YKL190W, strain CNB1, stronger effect = lower value",0.0505 (active)
same,normalized growth,"S. cerevisiae deletion strains, locus YKR001C, strain vps1, stronger effect = lower value",0.0668 (active)
same,normalized growth,"S. cerevisiae deletion strains, locus YKR026C, strain gcn3, stronger effect = lower value",0.0825 (active)
same,normalized growth,"S. cerevisiae deletion strains, locus YKR091W, strain srl3, stronger effect = lower value",0.073 (active)
same,normalized growth,"S. cerevisiae deletion strains, locus YLL001W, strain dnm1, stronger effect = lower value",0.0784 (active)
same,normalized growth,"S. cerevisiae deletion strains, locus YLL026W, stronger effect = lower value",0.0619 (active)
same,normalized growth,"S. cerevisiae deletion strains, locus YLL041C, strain sdh2, stronger effect = lower value",0.0714 (active)
same,normalized growth,"S. cerevisiae deletion strains, locus YLR027C, strain aat2, stronger effect = lower value",0.0651 (active)
same,normalized growth,"S. cerevisiae deletion strains, locus YLR039C, strain RIC1, stronger effect = lower value",0.105 (active)
same,normalized growth,"S. cerevisiae deletion strains, locus YLR058C, strain SHM2, stronger effect = lower value",0.0587 (active)
same,normalized growth,"S. cerevisiae deletion strains, locus YLR102C, strain apc9, stronger effect = lower value",0.0738 (active)
same,normalized growth,"S. cerevisiae deletion strains, locus YLR113W, strain HOG1, stronger effect = lower value",0.941 (inactive)
same,normalized growth,"S. cerevisiae deletion strains, locus YLR221C, strain rsa3, stronger effect = lower value",0.0717 (active)
same,normalized growth,"S. cerevisiae deletion strains, locus YLR258W, strain gsy2, stronger effect = lower value",0.0705 (active)
same,normalized growth,"S. cerevisiae deletion strains, locus YLR262C, strain YPT6 (second series), stronger effect = lower value",0.0947 (active)
same,normalized growth,"S. cerevisiae deletion strains, locus YLR262C, strain YPT6, stronger effect = lower value",0.129 (active)
same,normalized growth,"S. cerevisiae deletion strains, locus YLR268W, strain sec22, stronger effect = lower value",0.0809 (active)
same,normalized growth,"S. cerevisiae deletion strains, locus YLR320W, strain mms22, stronger effect = lower value",0.0931 (active)
same,normalized growth,"S. cerevisiae deletion strains, locus YLR330W, strain CHS5, stronger effect = lower value",0.0585 (active)
same,normalized growth,"S. cerevisiae deletion strains, locus YLR342W, strain FKS1 (second series), stronger effect = lower value",0.0849 (active)
same,normalized growth,"S. cerevisiae deletion strains, locus YLR342W, strain FKS1, stronger effect = lower value",0.0733 (active)
same,normalized growth,"S. cerevisiae deletion strains, locus YLR357W, strain rsc2, stronger effect = lower value",0.148 (active)
same,normalized growth,"S. cerevisiae deletion strains, locus YLR370C, strain arc18, stronger effect = lower value",0.0604 (active)
same,normalized growth,"S. cerevisiae deletion strains, locus YLR371W, strain rom2, stronger effect = lower value",0.0675 (active)
same,normalized growth,"S. cerevisiae deletion strains, locus YLR384C, strain iki3, stronger effect = lower value",0.0666 (active)
same,normalized growth,"S. cerevisiae deletion strains, locus YLR418C, strain cdc73, stronger effect = lower value",0.125 (active)
same,normalized growth,"S. cerevisiae deletion strains, locus YML016C, strain PPZ1, stronger effect = lower value",0.0583 (active)
same,normalized growth,"S. cerevisiae deletion strains, locus YML032C, strain rad52, stronger effect = lower value",0.0831 (active)
same,normalized growth,"S. cerevisiae deletion strains, locus YML120C, strain ndi1, stronger effect = lower value",0.0683 (active)
same,normalized growth,"S. cerevisiae deletion strains, locus YML124C, strain tub3, stronger effect = lower value",0.0843 (active)
same,normalized growth,"S. cerevisiae deletion strains, locus YMR058W, strain fet3, stronger effect = lower value",0.0611 (active)
same,normalized growth,"S. cerevisiae deletion strains, locus YMR078C, strain ctf18, stronger effect = lower value",0.239 (active)
same,normalized growth,"S. cerevisiae deletion strains, locus YMR125W, strain sto1, stronger effect = lower value",0.0897 (active)
same,normalized growth,"S. cerevisiae deletion strains, locus YMR129W, stronger effect = lower value",0.061 (active)
same,normalized growth,"S. cerevisiae deletion strains, locus YMR205C, strain PFK2, stronger effect = lower value",0.199 (active)
same,normalized growth,"S. cerevisiae deletion strains, locus YMR223W, strain ubp8, stronger effect = lower value",0.0945 (active)
same,normalized growth,"S. cerevisiae deletion strains, locus YMR231W, strain pep5, stronger effect = lower value",0.0666 (active)
same,normalized growth,"S. cerevisiae deletion strains, locus YMR263W, strain SAP30, stronger effect = lower value",0.122 (active) and 1 (inactive)
same,normalized growth,"S. cerevisiae deletion strains, locus YMR307W, strain GAS1, stronger effect = lower value",0.122 (active) and 0.848 (active)
same,normalized growth,"S. cerevisiae deletion strains, locus YNL067W, strain RPL9B, stronger effect = lower value",0.0685 (active)
same,normalized growth,"S. cerevisiae deletion strains, locus YNL071W, strain lat1, stronger effect = lower value",0.0775 (active)
same,normalized growth,"S. cerevisiae deletion strains, locus YNL128W, strain TEP1, stronger effect = lower value",0.0773 (active)
same,normalized growth,"S. cerevisiae deletion strains, locus YNL153C, strain GIM3, stronger effect = lower value",0.0603 (active) and 0.583 (active)
same,normalized growth,"S. cerevisiae deletion strains, locus YNL175C, strain NOP13, stronger effect = lower value",1.15 [resistant] (active)
same,normalized growth,"S. cerevisiae deletion strains, locus YNL183C, strain NPR1, stronger effect = lower value",0.91 (inactive)
same,normalized growth,"S. cerevisiae deletion strains, locus YNL197C, strain WHI3, stronger effect = lower value",1.08 (inactive)
same,normalized growth,"S. cerevisiae deletion strains, locus YNL209W, strain ssb2, stronger effect = lower value",0.0693 (active)
same,normalized growth,"S. cerevisiae deletion strains, locus YNL224C, strain SQS1, stronger effect = lower value",1.11 [resistant] (active)
same,normalized growth,"S. cerevisiae deletion strains, locus YNL233W, strain BNI4, stronger effect = lower value",0.0609 (active)
same,normalized growth,"S. cerevisiae deletion strains, locus YNL248C, strain rpa49, stronger effect = lower value",0.102 (active)
same,normalized growth,"S. cerevisiae deletion strains, locus YNL250W, strain rad50, stronger effect = lower value",0.968 (inactive)
same,normalized growth,"S. cerevisiae deletion strains, locus YNL271C, strain bni1, stronger effect = lower value",0.982 (inactive)
same,normalized growth,"S. cerevisiae deletion strains, locus YNL298W, strain CLA4, stronger effect = lower value",0.938 (inactive)
same,normalized growth,"S. cerevisiae deletion strains, locus YNL307C, strain MCK1, stronger effect = lower value",0.0726 (active)
same,normalized growth,"S. cerevisiae deletion strains, locus YNL322C, strain KRE1 (second series), stronger effect = lower value",0.978 (inactive)
same,normalized growth,"S. cerevisiae deletion strains, locus YNL322C, strain KRE1, stronger effect = lower value",0.0571 (active)
same,normalized growth,"S. cerevisiae deletion strains, locus YNR049C, strain mso1, stronger effect = lower value",0.0676 (active)
same,normalized growth,"S. cerevisiae deletion strains, locus YNR052C, strain pop2, stronger effect = lower value",0.0713 (active)
same,normalized growth,"S. cerevisiae deletion strains, locus YOL006C, strain TOP1, stronger effect = lower value",0.119 (active)
same,normalized growth,"S. cerevisiae deletion strains, locus YOL012C, strain htz1",0.176 (active)
same,normalized growth,"S. cerevisiae deletion strains, locus YOL147C, strain pex11, stronger effect = lower value",0.0736 (active)
same,normalized growth,"S. cerevisiae deletion strains, locus YOR001W, strain rrp6, stronger effect = lower value",0.0923 (active)
same,normalized growth,"S. cerevisiae deletion strains, locus YOR061W, strain CKA2, stronger effect = lower value",0.0554 (active)
same,normalized growth,"S. cerevisiae deletion strains, locus YOR069W, strain VPS5, stronger effect = lower value",0.112 (active)
same,normalized growth,"S. cerevisiae deletion strains, locus YOR070C, strain gyp1, stronger effect = lower value",0.0657 (active)
same,normalized growth,"S. cerevisiae deletion strains, locus YOR080W, strain dia2, stronger effect = lower value",0.0771 (active)
same,normalized growth,"S. cerevisiae deletion strains, locus YOR083W, strain WHI5 (second series), stronger effect = lower value",0.748 (active)
same,normalized growth,"S. cerevisiae deletion strains, locus YOR083W, strain WHI5, stronger effect = lower value",0.0778 (active)
same,normalized growth,"S. cerevisiae deletion strains, locus YOR106W, strain vam3, stronger effect = lower value",0.0723 (active)
same,normalized growth,"S. cerevisiae deletion strains, locus YOR136W, strain idh2, stronger effect = lower value",0.0795 (active)
same,normalized growth,"S. cerevisiae deletion strains, locus YOR144C, strain elg1, stronger effect = lower value",0.0731 (active)
same,normalized growth,"S. cerevisiae deletion strains, locus YOR184W, strain ser1, stronger effect = lower value",0.0849 (active)
same,normalized growth,"S. cerevisiae deletion strains, locus YOR231W, strain MKK1, stronger effect = lower value",0.939 (inactive)
same,normalized growth,"S. cerevisiae deletion strains, locus YOR265W, strain rbl2, stronger effect = lower value",0.0652 (active)
same,normalized growth,"S. cerevisiae deletion strains, locus YOR270C, strain vph1, stronger effect = lower value",0.136 (active)
same,normalized growth,"S. cerevisiae deletion strains, locus YOR290C, strain snf2, stronger effect = lower value",0.0834 (active)
same,normalized growth,"S. cerevisiae deletion strains, locus YOR316C, strain cot1, stronger effect = lower value",0.0693 (active)
same,normalized growth,"S. cerevisiae deletion strains, locus YPL051W, strain arl3, stronger effect = lower value",0.12 (active)
same,normalized growth,"S. cerevisiae deletion strains, locus YPL055C, strain LGE1, stronger effect = lower value",0.072 (active) and 0.65 (active)
same,normalized growth,"S. cerevisiae deletion strains, locus YPL078C, strain atp4, stronger effect = lower value",0.161 (active)
same,normalized growth,"S. cerevisiae deletion strains, locus YPL106C, strain sse1, stronger effect = lower value",0.104 (active)
same,normalized growth,"S. cerevisiae deletion strains, locus YPL240C, strain hsp82, stronger effect = lower value",0.0671 (active)
same,normalized growth,"S. cerevisiae deletion strains, locus YPL241C, strain CIN2, stronger effect = lower value",0.0575 (active)
same,normalized growth,"S. cerevisiae deletion strains, locus YPL256C, strain CLN2, stronger effect = lower value",0.914 (inactive)
same,normalized growth,"S. cerevisiae deletion strains, locus YPR119W, strain clb2, stronger effect = lower value",0.079 (active)
same,normalized growth,"S. cerevisiae deletion strains, locus YPR141C, strain kar3, stronger effect = lower value",0.98 (inactive)
same,normalized growth,"S. cerevisiae deletion strains, locus YPR163C, strain tif3, stronger effect = lower value",0.0727 (active)
same,normalized growth,"S. cerevisiae deletion strains, locus YPR167C, strain met16, stronger effect = lower value",0.0761 (active)
same,normalized growth,"S. cerevisiae deletion strains, strain wtn01, stronger effect = lower value",0.073 (active)
same,normalized growth,"S. cerevisiae strains, strain wild type, stronger effect = lower value",0.0552 (active)
